Compound activity as filed in PubChem BioAssay.
DRD3 antagonist – qHTS of D3 Dopamine Receptor Antagonist: qHTS. D3R cells, DiscoveRx beta-arrestin luminescence, antagonist mode; stronger effect = lower value. 2.5% of 360,000 active. D(3) dopamine receptor (Homo sapiens), P35462. max response, negative = inhibition, %; in the data active = max response below about -50%; inconclusive = no clear call, values can overlap the other calls
Target sequence (P35462 whole entry, looked up): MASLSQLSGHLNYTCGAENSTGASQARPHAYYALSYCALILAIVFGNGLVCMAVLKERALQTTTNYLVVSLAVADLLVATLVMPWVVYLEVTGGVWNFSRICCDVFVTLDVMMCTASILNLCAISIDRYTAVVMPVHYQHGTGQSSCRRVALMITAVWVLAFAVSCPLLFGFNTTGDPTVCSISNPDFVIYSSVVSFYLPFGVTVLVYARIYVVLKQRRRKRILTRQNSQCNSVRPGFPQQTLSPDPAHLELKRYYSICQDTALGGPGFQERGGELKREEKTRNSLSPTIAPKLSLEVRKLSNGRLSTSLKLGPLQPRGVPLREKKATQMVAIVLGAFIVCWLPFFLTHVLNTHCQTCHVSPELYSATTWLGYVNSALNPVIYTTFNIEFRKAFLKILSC
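Cells plated overnight at 1500 cells/well, then exposed to library compounds with dopamine controls for 90 minutes at 37 degrees C. DiscoveRx reagent added for 30–60 minutes at room temperature; luminescence read, quantitative HTS format.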
S2 tox – Viability Counterscreen for Primary qHTS for Inhibitors of ATXN expression. S2 cells (HEK-293 line with an ATXN2-luciferase reporter) viability, CellTiter-Fluor protease fluorescence, 24 h. Potency, µM (series often up to 56.7 µM), hits mostly cytotoxic. 0.49% of 400,000 active; also: nearly all actives have a fitted effect of over 40% in size
HepG2 viability – qHTS for Inhibitors of TGF-b: Cytotox Counterscreen; HepG2 CAGA-GFP viability, ATP luminescence, 18 h; Potency, µM (highest dose often 46.1 µM), usual class: cytotoxic; 0.76% of 410,000 active; AID 588856, 2011
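CellTiter-Glo luminescence gave cytotoxicity after 18 hours at 37 degrees C. The cells were HepG2 CAGA-GFP in 1% FBS DMEM, stimulated with 500 pg/mL TGF-beta after compound addition. %Activity was normalised to no-cell wells (complete cell-killing) and DMSO (no toxicity), and curves were fitted and classified.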
TGFb inhibitor – qHTS for Inhibitors of TGF-b. HepG2 CAGA-GFP TGF-b/SMAD3 reporter, GFP fluorescence, 18 h; TGF-beta stimulated, 500 pg/mL final. Potency, µM (doses to about 46.1 µM), hits mostly inhibitors. 1.2% of 410,000 active; also: nearly all actives have a fitted effect of over 65% in size
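Cell-based qHTS in HEPG2 carrying a CAGA-GFP Smad reporter; compounds added before 500 pg/mL final TGF-beta, 18 h incubation at 37 degrees C, GFP fluorescence quantified per cell by imaging cytometry.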
ATXN2 expr inh – Primary qHTS for Inhibitors of ATXN expression; HEK-293 ATXN2-luciferase reporter, luminescence, 24 h; Potency, µM (top dose mostly 57 µM), hits mostly inhibitors; 0.72% of 360,000 active; AID 1745845, 2022; also: nearly all actives have a fitted effect of over 55% in size
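ATXN2-luciferase reporter cells (luciferase flanked by upstream and downstream ATXN2 gene portions) were treated 24 h at 37 °C with compounds at up to 57 uM. SteadyGlo luminescence gave expression; GF-AFC fluorescence gave viability.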
D3 ag – qHTS of D3 Dopamine Receptor Agonist: qHTS | D3R DiscoveRx beta-arrestin cells, luminescence, 90 min | max activation, % | 0.58% of 410,000 active; in the data active = max activation above about 30%
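Agonist-mode cell screen: cells plated at 1500/well and incubated overnight at 37 °C, then exposed to library compounds for 90 min at 37 °C. Detection reagent was added for 30–60 min at room temperature, and luminescence was read.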
Large screens that a line does not name were inactive; ! = a repeat was not active. This is a sample that favours compounds with a hit; in the whole collection about 4.8% have one here. Unless noted, calls follow the shape of the dose curve; as a rule, active = well fitted curve in the direction sought with a large enough effect; inconclusive = small, poorly fitted or top-dose-only effect, or another doubt; inactive = no such curve, though single readings can be large; an effect the other way counts as inactive or inconclusive.

NS(=O)(=O)c1ccc(N2N=C(c3ccccc3)CC2c2cccc(Br)c2)cc1 (stereo unspecified)	TGFb inhibitor inconclusive, ATXN2 expr inh inconclusive, D3 ag 47
OCC1(Cc2ccccc2)CCCN(Cc2ccc(-c3ccco3)cc2)C1 (stereo unspecified)	DRD3 antagonist -90
CSc1ccc(C(=O)N2CCc3ccc(NC(=O)c4ccccn4)cc3C2)cc1	TGFb inhibitor inconclusive
COc1ccc(/C=C/C(=O)c2ccc3c(c2)OCCO3)cc1[N+](=O)[O-]	DRD3 antagonist -51.1, TGFb inhibitor inconclusive
CC[C@H]1OC(=O)[C@H](C)[C@@H](O[C@H]2C[C@@](C)(OC)[C@@H](O)[C@H](C)O2)[C@H](C)[C@@H](O[C@@H]2O[C@H](C)C[C@H](N(C)C)[C@H]2O)[C@](C)(O)C[C@@H](C)/C(=N\OCOCCOC)[C@H](C)[C@@H](O)[C@]1(C)O	none (no result: DRD3 antagonist, HepG2 viability, TGFb inhibitor, ATXN2 expr inh)
CCN(CC)CCNC(=O)C1CCN(S(=O)(=O)c2c(C)noc2/C=C/c2ccccc2F)CC1	S2 tox inconclusive, HepG2 viability 14µM!, TGFb inhibitor inconclusive, ATXN2 expr inh 13µM
COc1cccc(/C=N/NC(=O)CSc2nnc(C)n2-c2ccccc2)c1O	S2 tox inconclusive, ATXN2 expr inh inconclusive
C/C=C1\COC(C(=O)NCc2cccc(OC)c2OC)(C(F)(F)F)C=C1C=C1CCCCC1 (stereo unspecified)	TGFb inhibitor inconclusive
Cc1ccccc1C(=O)Nc1ccc2nc(N3CCCCC3)cc(C)c2c1	S2 tox inconclusive (no result: DRD3 antagonist)
Cc1cccc(N2CCN(C(=O)c3ccccn3)CC2C)c1 (stereo unspecified)	S2 tox inconclusive
C/C(=N\NC(=O)c1ccc2c(c1)OCO2)c1ccc2c(c1)OCO2	DRD3 antagonist -55
Cc1ccccc1NC(=O)CSc1nc(-c2ccco2)nc2cc(=O)[nH]n12	none (no result: DRD3 antagonist)
O=C(N/N=C/C1CCCCC1)c1ccccc1-n1cccc1	D3 ag 36
CCOC(=O)c1ccc(NC(=O)CC2C(=O)N(c3cccc(OC)c3)C(=O)N2Cc2cccnc2)cc1 (stereo unspecified)	none (no result: DRD3 antagonist, S2 tox, ATXN2 expr inh)
CC(=O)Nc1ccc(C(=O)Nc2nc(-c3ccccn3)cs2)cc1	DRD3 antagonist -56
COc1cc2c(cc1NS(=O)(=O)c1cccc(C#N)c1)n(C)c(=O)n2C	none (no result: DRD3 antagonist, S2 tox, ATXN2 expr inh)
CCCCc1ccc(NC(=O)COC(=O)c2ccccc2OCC(=O)Nc2ccc(Br)cc2)cc1	none (no result: DRD3 antagonist, S2 tox, ATXN2 expr inh, D3 ag)
COc1ccc(CC(N)c2csc(Nc3cc(Oc4ccccc4)ncn3)n2)cc1 (stereo unspecified)	S2 tox inconclusive, HepG2 viability 17.8µM, TGFb inhibitor inconclusive, ATXN2 expr inh inconclusive
N#CCCN(Cc1ccccc1)C(C(=O)NC1CCCCC1)c1cc2ccccc2o1 (stereo unspecified)	TGFb inhibitor 13µM (no result: S2 tox)
COc1ccc(OC)c(CNC(=O)Nc2cn(CC(C)C)c(=O)c3ccccc23)c1	none (no result: DRD3 antagonist)
CC(Oc1ccccc1)C(=O)N(CCC1=CCCCC1)c1c(N)n(Cc2ccccc2)c(=O)[nH]c1=O (stereo unspecified)	TGFb inhibitor 18µM
CC(C)n1c(SCC(=O)c2ccc(F)cc2)nc2c(sc3ccccc32)c1=O	none (no result: DRD3 antagonist)
O=C(CCl)Nc1cccc(S(=O)(=O)NC2=NCCC2)c1	HepG2 viability 14µM, TGFb inhibitor 11µM (no result: S2 tox, ATXN2 expr inh)
CC(C)(C)OC(=O)NCCc1nnc(SCc2ccc(Cl)cc2Cl)o1	none
CCn1c(NC(=O)c2ccc(COc3ccc(C)cc3[N+](=O)[O-])o2)nc2ccccc21	D3 ag 37
Cc1ccc([N+](=O)[O-])c(OCCCN2CCCCCC2)c1	DRD3 antagonist inconclusive (no result: ATXN2 expr inh)
CN1CCN(c2ccc([N+](=O)[O-])cc2C(=O)c2ccc(Br)cc2)CC1	DRD3 antagonist -56, S2 tox inconclusive
C[C@H]1CN([C@@H](C)CO)C(=O)CCCn2cc(nn2)CO[C@@H]1CN(C)C(=O)Nc1ccc(C(F)(F)F)cc1	none
CCC(C)(C)c1ccc(OCCCC[n+]2ccc(C)cc2)c(C(C)(C)CC)c1	S2 tox inconclusive, HepG2 viability 13µM, TGFb inhibitor 16µM, ATXN2 expr inh 20µM
COc1ccc(-c2ccoc2)cc1[C@H]1[C@H]2C=CC[C@@H](C)[C@@H]2C(=O)N1Cc1ccccc1	DRD3 antagonist -56, TGFb inhibitor inconclusive, ATXN2 expr inh inconclusive
CSc1ccc(C2CC(=O)Oc3c2c(=O)n(C)c2ccccc32)cc1 (stereo unspecified)	none (no result: DRD3 antagonist)
Cc1cccc(N2CCN(Cc3ccoc3)CC2)c1C	DRD3 antagonist -87
Cc1ccc(C(=O)c2coc3ccc(O)c(Cl)c23)cc1	none
CCn1c(=NC(=O)c2cccc(N3C(=O)CCC3=O)c2)sc2c(C)ccc(OC)c21	none
COc1ccc(-c2c(C)c3ccc(O)c(CN4CCC(C)CC4)c3oc2=O)cc1OC	none (no result: DRD3 antagonist, S2 tox)
COc1cc(OC)cc(C(=O)N2CCCC(n3cc(C(=O)NCC(C)C)nn3)C2)c1 (stereo unspecified)	none (no result: DRD3 antagonist, HepG2 viability, TGFb inhibitor, ATXN2 expr inh, D3 ag)
Cc1cc(Cl)ccc1NC(=O)c1cc2ccccn2n1	none (no result: DRD3 antagonist)
COc1ccccc1CNC(=O)c1ccc(-c2ccccc2Cl)o1	TGFb inhibitor 16µM
CC(C)C[C@H]1CN([C@@H](CC(C)C)CN2CCC[C@@H]2CN2C(=O)C(=O)NC[C@@H]2Cc2ccccc2)C(=O)C(=O)N1CC1CCCCC1	S2 tox inconclusive, TGFb inhibitor 17.8µM
COc1cc(OC)c2c(-c3cccc(-c4ccc(CO)cc4)c3)cc(=O)oc2c1	TGFb inhibitor 5µM, ATXN2 expr inh inconclusive
C[C@H]1CN([C@@H](C)CO)C(=O)c2cccc(NS(=O)(=O)c3ccc(F)cc3)c2O[C@H]1CN(C)S(=O)(=O)c1cn(C)cn1	none
C=C(C)C1CC=C(CN2CCN(Cc3ccccc3)CC2)CC1 (stereo unspecified)	DRD3 antagonist -57, S2 tox inconclusive, TGFb inhibitor inconclusive (no result: ATXN2 expr inh)
COc1ccc(NC(=O)CCCNC(=O)Cn2cnc3sc(C)c(C)c3c2=O)cc1OC	D3 ag 31
COc1ccc(Nc2ccc3c(c2)=NC2(CCCCC2)[N+]=3[O-])cc1	DRD3 antagonist -68, HepG2 viability 13µM, TGFb inhibitor 3.2µM, ATXN2 expr inh inconclusive (no result: S2 tox)
Cn1cc(CN2CCCC(CO)(Cc3cccc(Cl)c3)C2)cn1 (stereo unspecified)	none (no result: ATXN2 expr inh)
O=C(NCCc1ccccc1)c1ccc2c(c1)CCN2S(=O)(=O)c1ccc(Br)cc1	TGFb inhibitor inconclusive (no result: DRD3 antagonist)
Cc1ccc(-n2cc(S(=O)(=O)c3ccc(C)cc3)[nH]c2=O)cc1	HepG2 viability 3.2µM, TGFb inhibitor inconclusive
CCOC(=O)c1ccc(-c2c(-c3cc(OC)c(OC)c(OC)c3)noc2C)cc1F	S2 tox inconclusive, TGFb inhibitor 11µM
[O-][N+]1=c2ccc(Nc3ccccc3)cc2=NC12CCCCC2	DRD3 antagonist inconclusive, S2 tox 14µM, TGFb inhibitor 6.3µM, ATXN2 expr inh inconclusive
CC(C)C[C@H]1CN([C@@H](CC(C)C)CN2CCCC2CN2C(=S)NC[C@@H]2Cc2ccccc2)C(=S)N1CC1CCCCC1 (stereo partly specified)	DRD3 antagonist -112 (no result: HepG2 viability, TGFb inhibitor)
